# PubChem BioAssay AID1117271 (Broad Institute, 2014)
# Measured potencies and affinities stand elsewhere. Active and inactive are the calls of the source. The rule behind the calls is not given here.
# Experiment: inhibitors of orthopox intermediate gene expression, dose response, cell-based, single fluorophore reporter, dry powder (AID 1117271)
structure (smiles),measurement,value
COc1ccccc1-c1ccc(CN(C)C[C@@H]2Oc3cc(C#C[C@@H](C)O)ccc3S(=O)(=O)N([C@@H](C)CO)C[C@@H]2C)cc1,outcome,inactive
